Bioassay records as filed in PubChem.
697 NFkB inh = lowers PMA/ionomycin-induced NF-kB signal in 697 B cells; 697 B-cell NF-kB luciferase reporter, 16 h; inhibition, % at 4 µM; 330,000 tested, 0.33% active; AID 435022; in the data active = inhibition above about 35%
SMARCA2 act = increases SMARCA2 function in MMTV reporter cells. MG213 cells, MMTV-luciferase reporter, dexamethasone, overnight. AID 652017. activation, % at 9.1 µM. 370,000 tested, 1% active; in the data active = activation above about 7.8%;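 also: 0% = vehicle wells and 100% = reference activator wells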
esBAF inh = blocks esBAF chromatin remodeling in mouse ES cells; 350,000 tested, 2% active; Bmi1-luciferase knock-in reporter, 24 h; 100% = twice the neutral-well signal; reporter increase, % at 12.5 µM; in the data active = activation above about 40%;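 also: 0% = median of the plate's neutral control wells and 100% = double that signal; a rise in the Bmi1 reporter signal indicates esBAF inhibition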
Gli-Sufu antag = blocks Gli-Sufu signaling in a luciferase reporter; Sufu-KO-LIGHT fibroblasts, Gli luciferase reporter luminescence; inhibition, % at 5 µM; 340,000 tested, 0.74% active; AID 588413;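 active = inhibition above about 55%, limit read from the data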;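 also: 0% = DMSO-treated cells and 100% = wells with medium but no cells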
Jurkat NFkB inh = lowers PMA/ionomycin-induced NF-kB signal in Jurkat cells. PMA/ionomycin-induced NF-kB luciferase reporter, luminescence. inhibition, % at 4 µM. 330,000 tested, 0.53% active. AID 435003; in the data active = inhibition above about 50%
SMARCA2 conf = SMARCA2 activation, confirmation screen; MG213 cells, MMTV-luciferase with dexamethasone, luminescence, overnight; MG213 cells expressing E1A, Rb sequestered; DMSO wells 0%, reference activator 100%; AID 652260; activation, % at 9.1 µM; shares compounds with SMARCA2 act; 3,500 tested, 30% active;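 active = activation above its plate's cutoff, the mean activation of tested wells plus 3 SD, cut at about 7.9% in these data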
GAL4-VP16 Luc = activates GAL4-VP16 luciferase, flagging SMARCA2 activator hits. HEK293 GAL4-VP16 pG5luc reporter, luciferase luminescence; scaled: DMSO wells 0%, SAHA wells 100%. 3,500 tested, 41% active. shares compounds with SMARCA2 act. activation, % at 9.1 µM;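 active = activation above the solvent-only control well mean plus 3 SD, averaged across control plates, cut at about 5.2% in these data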
Starred values were filed as active, the others as inactive; . = not tested or not shown. Shown are actives, neighbours in structure and some others; about 3.3% of the full set was active somewhere.

SMILES	697 NFkB inh	SMARCA2 act	esBAF inh	Gli-Sufu antag	Jurkat NFkB inh	SMARCA2 conf	GAL4-VP16 Luc
CN1C(=O)c2cc(NC(=O)c3cccs3)ccc2OC[C@@H]2O[C@@H](CC(=O)NCC3CC3)CC[C@H]21	.	.	0	.	.	.	.
Cc1nn(CC(=O)NCCCN2CCN(Cc3ccccc3)CC2)c(=O)c2cc(-c3ccccc3)nn12	-3	8.5*	-4	35	4	-1	2
O=C1/C(=C\c2ccc3ccccc3c2)CCCc2ccccc21	-163	6	30	4	-79	.	.
O=C1NC2c3c(I)sc(I)c3C(=O)C2O1 (configuration not stated)	.	8.7*	-1	13	.	-4	0
CCN1[C@H](C(=O)NC2CCCCC2)[C@@H](CO)[C@@H]2Cn3c(ccc(-c4cccnc4)c3=O)[C@@H]21	.	.	2	.	.	.	.
CCC(=O)N1[C@@H]2c3ccc(-c4ccncc4)c(=O)n3C[C@H]1[C@H](CO)[C@H]2C(=O)N1CCc2ccccc2C1	.	.	-3	.	.	.	.
CN(C)CCNc1ccc2ncn3c4ccc(O)cc4c(=O)c1c23	.	15*	.	25	.	141*	2
C[C@@H]1CN([C@H](C)CO)C(=O)c2cc(C#CCN(C)C)cnc2O[C@@H]1CN(C)Cc1ccccn1	.	.	-9	.	.	.	.
O=c1c2cc(F)ccc2sn1-c1ccccc1Cl	.	9.0*	-1	.	.	-2	0
O=C(Nc1sc2c(c1C(=O)NCc1ccco1)CCCC2)c1ccc2c(c1)OCO2	-75	8.9*	46*	-33	-124	4	8.3*
O=C(CCn1nnc(-c2cccs2)n1)N1CCCCC1	.	9.0*	.	.	.	3	-1
CC(=O)N1CCn2c3ccc(C)cc3c3cccc1c32	-4	8.4*	30	2	-10	6	3
CCCOC1CCCN(C(=O)CCc2nnc(-c3ccc4c(c3)OCO4)o2)C1 (configuration not stated)	-71	3	39	-13	-77	.	.
O=C(c1ccc(F)cc1)c1ccc(N2CCCCC2)cc1	-91	7	36	-64	-84	.	.
CSc1nc(Cl)cc(Nc2ccc(O)cc2)n1	-34	14*	.	-17	-48	6	4
O=C(COC(=O)CCS(=O)(=O)c1ccccc1)Nc1cc(S(=O)(=O)N2CCCCC2)ccc1Cl	-1	8.8*	3	-8	7	3	0
Nc1nc(CSc2ncn(-c3ccccc3)n2)cs1	-66	.	-36	-70	-73	.	.
O=C(N[C@H]1CC[C@@H](CCn2cc(-c3ccccn3)nn2)O[C@@H]1CO)c1ccc(F)cc1	.	.	-2	.	.	.	.
CC(Oc1ccc(Cl)cc1Cl)C(=O)NC1CCSC1=O (configuration not stated)	13	8.3*	0	5	3	1	1
OCCOCCNc1ncnc2c1cnn2-c1ccc(Cl)cc1	-162	6	4	-68	-148	.	.
COCC#Cc1cnc2c(c1)C(=O)N([C@H](C)CO)C[C@H](C)[C@H](CN(C)C(=O)c1ccc(F)cc1)O2	.	.	1	.	.	.	.
Cc1ccc(S(=O)(=O)Nc2ccc3c(c2)C(=O)N([C@@H](C)CO)C[C@@H](C)[C@@H](CN(C)C(=O)CCCN(C)C)OCCCC[C@H](C)O3)cc1	.	.	-4	.	.	.	.
O=C(c1cccc(Br)c1)N1CCN(C(=O)c2cccc(Br)c2)CC1	-2	8.8*	-2	3	-6	1	-1
C[C@@H]1CN([C@@H](C)CO)C(=O)c2cc(NC(=O)C3CC3)ccc2O[C@H]1CN(C)S(=O)(=O)c1cn(C)cn1	.	.	4	.	.	.	.
COc1ccc(OCc2cc(C(=O)NC(C)Cc3ccccn3)no2)c(Cl)c1 (configuration not stated)	0	0	29	-27	-25	.	.
CC(C)(C)c1ccc(NC(=O)Nc2ccc(OCC(=O)N3CCOCC3)cc2)cc1	-123	8.2*	.	-85	-149	5	15*
